HT1080NT lethal = qHTS for induction of synthetic lethality in tumor cells producing 2HG: qHTS for the HT-1080-NT fibrosarcoma cell line; AID 686970, 2013; Potency, µM (doses to about 46.1 µM), inactives show at the highest dose activity, negative = less viability, most hits filed as cytotoxic; HT-1080-NT fibrosarcoma viability, CellTiter-Glo ATP luminescence, 48 h; 360,000 compounds, 1.6% hits;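 note: NT is the 2HG producing partner of a matched IDH1 knockdown line; potency is the fitted concentration of half-maximal effect; 0% = DMSO-treated cells and -100% = media-only wells without cells; nearly all actives have a fitted effect of over 55% in size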
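A 48-hour cytotoxicity screen used HT-1080-NT cells plated 2 hours before compound delivery. ATP-based CellTiter-Glo luminescence measured viability, normalized to DMSO and no-cell controls.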
IL-1B inflam inh = qHTS for Inhibitors of Inflammasome Signaling: IL-1-beta AlphaLISA Primary Screen. activity change, % at 57.5 µM. 360,000 compounds, 4.7% hits. AID 743279, 2014. THP-1 LPS/ATP IL-1B secretion, AlphaLISA, 16 h; hits give low values; in the data active = activity change below about -50%; inconclusive = mostly about -30% to -49%
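THP-1 cells pretreated 1 hr with compounds (up to 57.5 uM final), then stimulated with LPS (250 ng/mL final) plus ATP (1.25 mM final); secreted IL-1B measured by AlphaLISA after 16 hr, decreased signal indicating inhibition.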
HT1080 IDH1KD tx = qHTS for induction of synthetic lethality in tumor cells producing 2HG: qHTS for the HT-1080-IDH1KD cell line; HT-1080 IDH1 knockdown viability, ATP luminescence, 48 h; Potency, µM (top dose mostly 46.1 µM), for the others: top-dose activity, negative = toxicity, hits mostly cytotoxic; 360,000 compounds, 2% hits;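 note: potency is the fitted concentration of half-maximal effect; 0% = DMSO wells and -100% = cell-free medium wells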
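Cytotoxicity counter-line: IDH1KD HT-1080, 48 h, CellTiter-Glo. Curves classed by r2, magnitude and activity.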
DT40 TDP1 no CPT = qHTS for Inhibitors of human tyrosyl-DNA phosphodiesterase 1 (TDP1): qHTS in cells in absence of CPT; DT40 Tdp1-/- hTDP1 cells, no CPT, ATP luminescence, 48 h; Potency, µM (highest dose often 46.2 µM), inactives show top-dose activity change, negative = growth inhibition, most hits filed as inhibitors; 420,000 compounds, 15% hits; note: potency is the fitted concentration of half-maximal effect; nearly all actives have a fitted effect of over 55% in size
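Chicken DT40 Tdp1-/- cells stably complemented with human TDP1 were seeded at 400 cells/well with DMSO in place of 20 nM camptothecin. After compound pinning, cells grew at least 48 hr at 37 °C; viability read by CellTiter-Glo luminescence.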
DT40 TDP1 CPT = qHTS for Inhibitors of human tyrosyl-DNA phosphodiesterase 1 (TDP1): qHTS in cells in presence of CPT | chicken DT40 Tdp1-/-;hTDP1 cells + 20 nM CPT, ATP luminescence, 48 h | AID 686979, 2013 | Potency, µM (titrated, usually from 46.2 µM), without a hit: at the highest dose activity change, negative = growth inhibition, actives largely listed as inhibitors | 420,000 compounds, 12% hits; note: potency is the fitted concentration of half-maximal effect; nearly all actives have a fitted effect of over 55% in size
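Cell growth measured by CellTiter-Glo luminescence after a minimum 48 h, 37 C compound exposure with 20 nM CPT in Tdp1-knockout DT40 cells stably expressing hTDP1, seeded 400/well; qHTS titration format.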
Numbers without * were called inactive; ? = inconclusive; nt = no result given; [ ] = another dose, or the depositor's remark. Most compounds without a hit are left out; they make up all but 19% or so of the library. Unless noted, calls come from the whole dose curve; as a rule, active = well fitted curve in the direction sought with a large enough effect; inconclusive = small, poorly fitted or top-dose-only effect, or another doubt; inactive = no such curve, though single readings can be large; an effect the other way counts as inactive or inconclusive. Unless noted, % is set by controls: 0 for no effect and ±100 for the full control effect.

SMILES	HT1080NT lethal	IL-1B inflam inh	HT1080 IDH1KD tx	DT40 TDP1 no CPT	DT40 TDP1 CPT
COc1cc(C2C3=C(COC3=O)Oc3cc4c(cc32)OCO4)cc(OC)c1O (stereo not drawn)	0.461µM*	14.7	?	0.651µM*	0.146µM*
O=C(Nc1ccc(CN2CCOCC2)cc1)c1ccc(-c2ccc(Br)cc2)o1	14.1µM*	-79.2*	?	18.4µM*	16.4µM*
COc1ccccc1Cc1c(-c2ccc(F)cc2)nc2c(C)cc(Br)cn12	?	1.4	?	?	?
O=C(NCCc1ccc(Cl)cc1)C1CCN(S(=O)(=O)c2ccc(Br)s2)CC1	-10.7%	-2.7	-19.8%	?	-29.3%
COc1ccc(S(=O)(=O)Cc2ccc(C(=O)N3CCN(c4cccc(C)c4)C(C)C3)o2)cc1 (stereo not drawn)	2.59µM*	10.5	11.6µM*	5.17µM*	5.17µM*
CCCCN1C[C@H](Cc2ccccc2)[C@@H](CC(=O)NC)C1=O	2.2%	7.8	6.5%	-16.6%	1.0%
CN(CCO)c1cc(Sc2nc3ccccc3s2)c2nonc2c1[N+](=O)[O-]	6.31µM*	-16.8	5.01µM*	1.84µM*	2.06µM*
Cc1ccc(-n2[nH]c(C)c(/C=C3/C=Nc4ccccc43)c2=O)cc1C	-1.5%	49.4	-1.9%	-0.2%	-2.8%
O=C(N/N=C/c1cccc2nccnc12)c1ccccc1O	?	247.7	-22.3%	3.26µM*	5.8µM*
O=C1C(=C(O)c2ccccc2)C(=O)c2ccccc21	-28.6%	4.6	-0.4%[9.24 µM]	-13.8%	?
O=S(=O)(Nc1ccc2c(c1)nc1n2CCN(Cc2ccccc2)C1)c1ccc(Cl)cc1	-23.7%	-55.0*	-26.7%	14.6µM*	18.4µM*
COC(=O)c1ccccc1NC(=O)c1nc(S(=O)(=O)Cc2ccccc2)ncc1Cl	0.3%	-15.8	-9.9%	1.3µM*	2.91µM*
Cc1ccc(C(=O)CN(C(=O)c2ccc(Cl)c(Cl)c2)N2C(=O)C3C4C=CC(C4)C3C2=O)cc1 (stereo not drawn)	2.6%	-1.3	5.2%	?	?
Cc1cccc(-n2ccnc2SCC(=O)Nc2cccc(S(=O)(=O)NC3=NCCC3)c2)c1C	-5.4%	6.7	-7.8%	?	?
CC(=O)c1c(C)oc2c1C(=O)c1ccccc1C2=O	-1.4%	35.2	-5.0%	7.31µM*	8.2µM*
CC(=O)NC(CCS(C)(=O)=O)C(=O)Nc1ccc(Oc2ccccc2)cc1 (stereo not drawn)	-5.5%	-10.8	-5.8%	5.8%	0.9%
c1ccc(-c2ccccc2OCCOCCN2CCc3ccccc3C2)cc1	?	-75.1*	?	11.6µM*	?
COc1cccc(C(=O)NCC(c2ccco2)N2CCc3ccccc3C2)c1 (stereo not drawn)	3.9%	-15.2	0.2%	-8.3%	-3.3%
CCOc1ccc(-c2nnc(N3CCCCC3)c3ccccc23)cc1	?	?	?	16.4µM*	23.1µM*
O=C(O)/C=C/C(=O)Nc1nc(-c2ccc3ccccc3c2)cs1	2.2%	13.3	-0.6%	-20.3%	-12.0%
COC(=O)C1CCN(C(=O)c2oc3c(Cl)cc(C)cc3c2C)CC1	17.1%	-2.5	1.0%	20.6µM*	?
NS(=O)(=O)c1ccc(NC(=O)COC(=O)C2CC2)cc1	16.4%	19.7	19.2%	-24.4%	5.1%
CCCCOCCCNS(=O)(=O)c1ccccc1	0.4%	0.0	-2.2%	-16.2%	-10.2%
O=C(Nc1c(Cl)cc([N+](=O)[O-])cc1Cl)c1cc(Cl)ccc1O	nt	nt	nt	2µM*	2.51µM*
Cc1nc(-c2ccccc2)sc1C1(C)CC(c2ccc(OC(F)(F)F)cc2)=NO1 (stereo not drawn)	5.4%	16.8	13.1%	-12.0%	-20.0%
SMILES	HT1080NT lethal	IL-1B inflam inh	HT1080 IDH1KD tx	DT40 TDP1 no CPT	DT40 TDP1 CPT
COc1ccc(/C=C2\SC(=S)N(CCCC(=O)Nc3ccc(O)cc3)C2=O)cc1	?	-58.8*	?	?	?
CCOc1ccc(-c2nonc2NC(=O)c2oc3ccc(Cl)cc3c2C)cc1	nt	nt	nt	0.92µM*	0.92µM*
COc1ccc(NC(=O)CSc2nc3c(c(=O)n2-c2ccc(C)cc2)SCC3)c(OC)c1	8.3%	-10.0	15.2%	-4.8%	-1.5%
Cc1cc(Br)cc(C)c1OCC(=O)Nc1ccc(S(=O)(=O)Nc2ncccn2)cc1	nt	nt	nt	-4.4%	?
CCc1cccc(NC(=O)Cn2ncc3c([nH]c4ccc(C)cc43)c2=O)c1	nt	nt	nt	4.4%	-1.3%
Cc1cc(Br)cc2c(C(=O)NCC3CCCO3)cc(-c3ccccc3)nc12 (stereo not drawn)	3.3%	2.4	-3.6%	?	?
O=C(Nc1cccc2c(=O)[nH][nH]c(=O)c12)c1ccc([N+](=O)[O-])cc1	1.2%	79.3	-7.4%	-17.4%	8.2µM*
Cc1ccc(NC(=O)CCn2nc(-c3ccccc3)c3ccccc3c2=O)c(C)c1	nt	nt	nt	?	20.6µM*
CN(C)C(CNC(=O)CCNS(=O)(=O)c1ccccc1C(F)(F)F)c1ccccc1 (stereo not drawn)	-2.1%	-5.3	0.5%	25.3%	-5.2%
Fc1ccc(F)c(NC(=S)NCCc2ccccc2)c1	?	-65.7*	-17.8%	16.4µM*	16.4µM*
CCC1CCCCN1CCCNC(=O)c1ccc(CS(=O)(=O)Cc2ccc(Cl)cc2)o1 (stereo not drawn)	-10.4%	-6.5	-11.7%	7.1%	-10.1%
COc1ccc(S(=O)(=O)c2cn(Cc3ccccc3)c3ccc(OC)cc3c2=O)cc1	nt	nt	nt	25.9µM*	11.6µM*
O=C1c2ccccc2C(Nc2cccc(C(F)(F)F)c2)N1Cc1ccco1 (stereo not drawn)	-23.8%	-5.2	?	16.4µM*	23.1µM*
CCOC(=O)c1sc(NC(=S)NC(=O)c2ccco2)nc1C	1.6%	12.0	-2.4%	-27.3%	-4.0%
CCc1ccc(NC(=O)CCn2c(=O)c3cccn3c3ccccc32)cc1	?	50.3	?	18.4µM*	23.1µM*
O=C(CCc1ccccc1)NC(c1cccs1)c1cc(Cl)c2cccnc2c1O (stereo not drawn)	?	109.2	?	4.11µM*	3.66µM*
COc1cccc(NC(=O)CC(=O)c2ccc([N+](=O)[O-])cc2)c1	-5.6%	-19.9	-2.3%	?	?
COc1ccc(/C=C/C(=O)Nc2ccccc2C(=O)NCC(c2ccc(OC)cc2)N(C)C)cc1 (stereo not drawn)	?	-77.9*	?	23.1µM*	18.4µM*
